For 65 compounds, cytotoxicity call results are on record in the antibiotic and cytotoxicity screens of Wong et al. (2023).

Screen size: about 39,000 compounds; about 3,300 (8.5%) were called active. Shown is part of a subset that was picked to be rich in actives.

In the experiment the test system is HepG2. Kind of experiment: cytotoxicity call (relative viability < 0.9). To be noted: 10 µM.
Take `C[C@@H]1CCCCO[C@@H](CN(C)S(=O)(=O)c2ccccc2)[C@@H](C)CN([C@@H](C)CO)C(=O)c2cc(NC(=O)Nc3ccc(C(F)(F)F)cc3)ccc2O1`: the cytotoxicity call was “inactive”.

As for `C[C@H]1CN([C@@H](C)CO)C(=O)c2cc(NC(=O)CCC(F)(F)F)ccc2O[C@H]1CN(C)Cc1ccc(Cl)c(Cl)c1`, the cytotoxicity call was “inactive”.

Consider `C[C@H]1CN([C@@H](C)CO)C(=O)Cc2cc(NC(=O)Nc3ccc4c(c3)OCO4)ccc2O[C@H]1CN(C)Cc1ccc(C(=O)Nc2ccccc2N)cc1`, for which the cytotoxicity call is “active”.

Take `C[C@@H]1CCCCO[C@@H](CN(C)Cc2ccc3c(c2)OCO3)[C@H](C)CN([C@@H](C)CO)C(=O)c2cc(NS(=O)(=O)c3ccccc3)ccc2O1`: the cytotoxicity call was “inactive”.

In the case of `COc1ccc2c3c([nH]c2c1)[C@H](CO)N(C[C@]13CCN(CC1)C(=O)Nc1ccc(cc1)F)C(=O)c1ccc(cc1)F`, the cytotoxicity call is “inactive”.

For the compound `COCCOC(=O)N1C(=O)[C@@]2(c3cc(C#Cc4ccc(OC)cc4)ccc31)[C@H](c1ccc(O)cc1)N1[C@H](c3ccccc3)[C@H](c3ccccc3)OC(=O)[C@H]1[C@@H]2C(=O)N1CCCCCCC1`, the cytotoxicity call was “active”.

As for `CC(C)NC(=O)Nc1ccc2c(c1)C(=O)N([C@H](C)CO)C[C@H](C)[C@H](CN(C)C(=O)C1CCCCC1)OCCCC[C@@H](C)O2`, the cytotoxicity call was “inactive”.

Take `CC(/C=C/C(=O)NO)=C\c1ccccc1OCc1cn(-c2cccc(N(S(=O)(=O)c3ccc(C)cc3)S(=O)(=O)c3ccc(C)cc3)c2)nn1`: the cytotoxicity call was “active”.

As to `C[C@@H]1CN([C@H](C)CO)C(=O)Cc2cc(NS(C)(=O)=O)ccc2O[C@@H]1CN(C)S(=O)(=O)c1cn(C)cn1`, the cytotoxicity call was “inactive”.

In the case of `C[C@@H]1CCCCO[C@@H](CN(C)Cc2ccc(Cl)c(Cl)c2)[C@@H](C)CN([C@H](C)CO)C(=O)c2cc(NC(=O)Nc3ccccc3)ccc2O1`, the cytotoxicity call is “inactive”.

In the case of `O=C1NC(=O)/C(=C\c2ccccc2)N1`, the cytotoxicity call is “inactive”.

`CCC1OC(=O)C(C)C(OC2CC(C)(OC)C(O)C(C)O2)C(C)C(OC2OC(C)CC(N(C)C)C2O)C(C)(O)CC(C)CN(C)C(C)C(O)C1(C)O` (stereo not drawn): the cytotoxicity call was “inactive”.

For the compound `COc1cccc(-c2ccc3n(c2=O)C[C@H]2[C@H](CO)[C@@H](C(=O)NCC4CC4)[C@@H]3N2S(C)(=O)=O)c1`, the cytotoxicity call was “inactive”.

`Cc1noc(C)c1NC(=O)N(C)C[C@@H]1Oc2c(NS(=O)(=O)c3cn(C)cn3)cccc2C(=O)N([C@H](C)CO)C[C@@H]1C`: the cytotoxicity call was “inactive”.

With `COc1ccccc1C(=O)Nc1ccc2c(c1)C(=O)N(C)[C@H]1CC[C@H](CC(=O)NCc3ccc(Cl)c(Cl)c3)O[C@@H]1CO2`, the cytotoxicity call was “active”.

Regarding `COc1ccc2c3c(n(c2c1)C)[C@@H](CO)N(C[C@]13CCN(CC1)S(=O)(=O)c1cn(cn1)C)C(=O)Nc1ccc(cc1)F`, the cytotoxicity call is “inactive”.

In the case of `C[C@H](CO)N1C[C@H](C)[C@H](CN(C)Cc2ccccc2)Oc2ccc(NC(=O)Cn3cnnn3)cc2CC1=O`, the cytotoxicity call was “inactive”.

In the case of `Cc1ccccc1[C@@H](c1ncccc1C)N(C)C(=O)C1CCN(CCOc2ccc(Cl)cc2Cl)CC1`, the cytotoxicity call was “inactive”.

For `Nc1ncccc1O`, the cytotoxicity call is “inactive”.

Consider `C[C@@H]1CN([C@H](C)CO)C(=O)c2cccc(NC(=O)Nc3ccc(C(F)(F)F)cc3)c2O[C@H]1CN(C)CC1CCCCC1`, for which the cytotoxicity call is “active”.

Regarding `COC(=O)C1=C(C#N)NC(C)=C(C(=O)OC(C)C)C1c1cccc([N+](=O)[O-])c1` (stereo not drawn), the cytotoxicity call is “active”.

With `CO[C@H]1CN(C)C(=O)c2cc(NS(C)(=O)=O)ccc2OC[C@@H](C)N(C(=O)C2CCOCC2)C[C@H]1C`, the cytotoxicity call was “inactive”.

Turning to `COc1ccc2c3c([nH]c2c1)[C@@H](CO)N(C[C@]13CN(Cc2ccccc2)C1)S(=O)(=O)c1cn(cn1)C`, the cytotoxicity call was “inactive”.

Consider `C[C@@H]1CN([C@H](C)CO)C(=O)c2cc(NC(=O)Cc3ccccc3)ccc2O[C@@H]1CN(C)Cc1ccc(Cl)c(Cl)c1`, for which the cytotoxicity call was “inactive”.

Consider `O=C(C[C@@H]1C[C@H]2c3cc(NC(=O)Nc4ccc(C(F)(F)F)cc4)ccc3O[C@H]2[C@@H](CO)O1)NCCc1ccccc1`, for which the cytotoxicity call is “inactive”.

In the case of `O=C1O[C@H](c2ccccc2)[C@H](c2ccccc2)N2[C@H]1[C@@H](C(=O)O)[C@]1(C(=O)Nc3ccc(C#CC4(O)CCCCCC4)cc31)[C@H]2c1ccccc1OCCO`, the cytotoxicity call is “inactive”.

Take `C[C@H]1CN([C@@H](C)CO)S(=O)(=O)c2ccc(C#Cc3ccncc3)cc2O[C@H]1CN(C)C(=O)C1CCOCC1`: the cytotoxicity call was “active”.

Regarding `C[C@H]1CN([C@@H](C)CO)C(=O)Cc2cc(NC(=O)C3CC3)ccc2O[C@@H]1CN(C)S(=O)(=O)c1cccs1`, the cytotoxicity call is “inactive”.

Take `C=CC(C1=CC(=O)C=CC1=O)c1ccccc1` (stereo not drawn): the cytotoxicity call is “active”.

On to `C[C@@H]1CN([C@@H](C)CO)C(=O)c2cc(NC(=O)CCCN(C)C)ccc2O[C@H]1CN(C)C(=O)Nc1ccc(F)cc1`, for which the cytotoxicity call was “inactive”.

With `C[C@@H]1CN([C@H](C)CO)C(=O)c2cc(NC(=O)Cc3ccccc3)ccc2O[C@@H](C)CCCCO[C@H]1CN(C)C(=O)Nc1ccc(F)cc1`, the cytotoxicity call was “inactive”.

For `COc1cc(C(=O)NC2CCN(C)CC2)ccc1Nc1ncc2c(n1)N(C1CCC(O)CC1)CCC(=O)N2C` (stereo not drawn), the cytotoxicity call was “inactive”.

Take `COc1ccc(S(=O)(=O)N(C)C[C@H]2Oc3ccc(NC(=O)C4CC4)cc3C(=O)N([C@@H](C)CO)C[C@H]2C)cc1`: the cytotoxicity call is “inactive”.

Regarding `C[C@H](CO)N1C[C@H](C)[C@H](CN(C)Cc2ccc(-c3ccccc3)cc2)Oc2ccc(NC(=O)Nc3ccccc3)cc2C1=O`, the cytotoxicity call is “inactive”.

`C[C@H]1CCCCO[C@H](CN(C)Cc2ccc(C(F)(F)F)cc2)[C@@H](C)CN([C@@H](C)CO)C(=O)c2cc(NC(=O)c3ccncc3)ccc2O1`: the cytotoxicity call is “inactive”.

With `COc1ccc(NC(=O)Nc2ccc3c(c2)C(=O)N([C@@H](C)CO)C[C@@H](C)[C@H](CN(C)CC2CCCCC2)OCCCC[C@@H](C)O3)cc1`, the cytotoxicity call was “inactive”.

`COc1ccc(NC(=O)Nc2ccc3c(c2)C(=O)N([C@@H](C)CO)C[C@@H](C)[C@@H](CN(C)C(=O)Nc2ccc(OC)cc2)OCCCC[C@H](C)O3)cc1`: the cytotoxicity call was “inactive”.

`C[C@@H]1CN([C@H](C)CO)C(=O)c2cc(NS(=O)(=O)c3ccc(Cl)cc3)ccc2O[C@@H](C)CCCCO[C@H]1CN(C)C(=O)C1CCCCC1`: the cytotoxicity call is “active”.

Turning to `COC(=O)C1=C2CC[C@H](CO)NC(=O)N[C@H](Cc3ccccc3)C(=O)NCc3cn(nn3)C[C@H](Cc3ccccc3)NC(=O)c3oc(c(C(=O)OC)c3C(=O)OC)CC[C@H](CO)NC(=O)N[C@H](Cc3ccccc3)C(=O)NCc3cn(nn3)C[C@H](Cc3ccccc3)NC(=O)C(=C1C(=O)OC)O2`, the cytotoxicity call is “inactive”.

For the compound `C[C@@H]1CN([C@@H](C)CO)C(=O)c2cc(C#CCN(C)C)cnc2O[C@@H]1CN(C)C(=O)Nc1cc(F)ccc1F`, the cytotoxicity call was “inactive”.

For the compound `COc1ccc(CN(C)C[C@@H]2OCCCC[C@H](C)Oc3ccc(NC(=O)Nc4ccc5c(c4)OCO5)cc3C(=O)N([C@H](C)CO)C[C@H]2C)cc1`, the cytotoxicity call was “inactive”.

Consider `COc1ccc([Si](C)(C)[C@@H]2[C@@H](CC(=O)N3CCC[C@H]3CO)O[C@]3(C(=O)N(Cc4ccc(N5C(=O)c6cccc7cccc5c67)cc4)c4ccccc43)[C@H]2C)cc1`, for which the cytotoxicity call is “inactive”.

For `CC(C)NC(=O)N(C)C[C@H]1OCc2cn(nn2)CCCC(=O)N([C@@H](C)CO)C[C@@H]1C`, the cytotoxicity call is “inactive”.

In the case of `COc1cccc(S(=O)(=O)N2C[C@H](O)COC[C@H]3O[C@@H](CC(=O)N4CCOCC4)CC[C@@H]32)c1`, the cytotoxicity call was “inactive”.

For the compound `C[C@H]1CN([C@@H](C)CO)C(=O)Cc2cc(NC(=O)Nc3cccc4ccccc34)ccc2O[C@@H]1CN(C)S(=O)(=O)c1ccc(Cl)cc1`, the cytotoxicity call is “inactive”.

For `C[C@H](CO)N1C[C@H](C)[C@H](CN(C)Cc2ccc3c(c2)OCO3)Oc2ccc(NC(=O)Nc3ccc(C(F)(F)F)cc3)cc2C1=O`, the cytotoxicity call was “active”.

With `COc1ccc(CN(C)C[C@H]2OCCCC[C@@H](C)Oc3ccc(NC(=O)Nc4ccc5c(c4)OCO5)cc3C(=O)N([C@@H](C)CO)C[C@@H]2C)cc1`, the cytotoxicity call is “inactive”.

For the compound `C[C@H]1CCCCO[C@H](CN(C)C(=O)Nc2ccc(C(F)(F)F)cc2)[C@@H](C)CN([C@@H](C)CO)C(=O)c2cc(NC(=O)c3ccccc3)ccc2O1`, the cytotoxicity call was “inactive”.

Take `C[C@@H]1CN([C@H](C)CO)C(=O)c2cc(NS(=O)(=O)c3ccc(F)cc3)ccc2O[C@H]1CN(C)CC1CC1`: the cytotoxicity call is “inactive”.

As to `C[C@@H]1CN([C@H](C)CO)C(=O)c2cc(NC(=O)Nc3cccc4ccccc34)ccc2O[C@@H](C)CCCCO[C@H]1CN(C)C(=O)NC1CCCCC1`, the cytotoxicity call was “active”.

Take `C[C@H](CO)N1C[C@H](C)[C@H](CN(C)C(=O)Nc2ccc(F)cc2)OCCCC[C@H](C)Oc2ccc(NC(=O)CCCN(C)C)cc2C1=O`: the cytotoxicity call was “inactive”.

With `O=C(/C=N/O)NCc1ccccn1`, the cytotoxicity call was “active”.

Turning to `COc1ccc(NC(=O)Nc2ccc3c(c2)C(=O)N([C@H](C)CO)C[C@@H](C)[C@@H](CN(C)Cc2ccc(Cl)c(Cl)c2)O3)cc1`, the cytotoxicity call is “inactive”.

On to `C[C@@H]1CCCCO[C@H](CN(C)C(=O)Nc2ccc(C(F)(F)F)cc2)[C@@H](C)CN([C@@H](C)CO)C(=O)c2cc(NC(=O)Nc3ccccc3)ccc2O1`, for which the cytotoxicity call was “active”.

On to `CC(C)NC(=O)Nc1ccc2c(c1)C(=O)N([C@@H](C)CO)C[C@@H](C)[C@@H](CN(C)C(=O)Nc1cccc3ccccc13)OCCCC[C@@H](C)O2`, for which the cytotoxicity call was “inactive”.

As for `C[C@@H]1CN([C@@H](C)CO)C(=O)c2cccc(NS(=O)(=O)c3ccc(F)cc3)c2O[C@@H]1CN(C)S(=O)(=O)c1cn(C)cn1`, the cytotoxicity call is “inactive”.

As to `C[C@H](CO)N1C[C@H](C)[C@H](CN(C)Cc2ccc(Oc3ccccc3)cc2)Oc2ccc(NC(=O)Nc3ccccc3)cc2CC1=O`, the cytotoxicity call is “inactive”.

With `CN(C)CN1C(=O)c2ccccc2C1=O`, the cytotoxicity call was “inactive”.

Turning to `C[C@@H]1CN([C@@H](C)CO)C(=O)c2cc(NS(=O)(=O)c3ccc(F)cc3)ccc2O[C@@H]1CN(C)S(=O)(=O)c1ccccc1`, the cytotoxicity call is “inactive”.

Turning to `Cc1cc(=O)n2c(C)nnc2[nH]1`, the cytotoxicity call is “inactive”.

For the compound `O=C(CCCCCCC(=O)Nc1ccc([C@H]2O[C@@H](CN3CCCCCCC3)C[C@H](c3ccccc3)O2)cc1)NO`, the cytotoxicity call is “inactive”.

Take `CC(C)[C@@H](N)C(=O)O`: the cytotoxicity call was “inactive”.

With `CN(C)CCC=C1c2ccccc2Sc2ccc(Cl)cc21.Cl`, the cytotoxicity call was “active”.

On to `C[C@@H]1CN([C@@H](C)CO)C(=O)c2cc(NC(=O)Nc3ccccc3)ccc2O[C@@H](C)CCCCO[C@H]1CN(C)C(=O)OC(C)(C)C`, for which the cytotoxicity call was “inactive”.

On to `NNC(=O)c1ccccc1O`, for which the cytotoxicity call is “inactive”.
